Assay outcomes: PubChem, National Center for Advancing Translational Sciences (NCATS)
NPC1 promoter act: activates the NPC1 promoter; Huh7 NPC1 promoter luciferase reporter, 24 h; Potency, µM (series often up to 9.22 µM), without a hit: at the top dose activation, hits mostly activators; 2.4% of 320,000 active; also: % of control where 0% means no effect; nearly all actives have a fitted effect of over 60% in size
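Compounds in DMSO were transferred onto Huh7 NPC1-luciferase reporter cells pre-incubated 2 h; after 24 h at 37 °C, Amplite reagent was dispensed and luminescence recorded 10 min later.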
ELG1 genotoxic: inducers of genotoxicity in HEK293T ELG1-luciferase cells | HEK293T ELG1-luciferase reporter, luminescence, 16 h | Potency, µM (doses to about 46 µM), for inactives: top-dose activity change, positive = activation, usual class: activators | 1.3% of 330,000 active | AID 504466; also: % of control where 0% means no effect; nearly all actives have a fitted effect of over 60% in size
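Quantitative HTS format in 1536-well plates. HEK293T ELG1-luciferase reporter cells receive test compound and are incubated 16 hr at 37 °C, 5% CO2; ONE-Glo added, 30 min room temperature, then luminescence read.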
Rab9 promoter act: Rab9 promoter activation; Huh7 Rab9 promoter-luciferase reporter, luminescence, 24 h; Potency, µM (doses to about 9.22 µM), for inactives: top-dose activation, negative = inhibition, hits mostly activators; 2.8% of 320,000 active; also: % of control where 0% means no effect; nearly all actives have a fitted effect of over 60% in size
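Huh7 reporter line, Rab9 promoter upstream of luciferase. Compound exposure 24 h at 37 °C in reduced-serum medium with 10% FBS. Read-out: luminescence.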
FLuc modulator: inhibits or activates purified firefly luciferase, miR-21 counter-screen | P08659 | 6.9% of 360,000 active | purified FLuc, Km substrates, luminescence inhibition | Potency, µM (top dose mostly 57.5 µM), inactives show top-dose activity change, negative = inhibition, actives largely listed as inhibitors | AID 588342;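 also: plate controls were vehicle for no effect and reference inhibitor for full effect; nearly all actives have a fitted effect of over 55% in size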
Target sequence (P08659 whole entry, looked up): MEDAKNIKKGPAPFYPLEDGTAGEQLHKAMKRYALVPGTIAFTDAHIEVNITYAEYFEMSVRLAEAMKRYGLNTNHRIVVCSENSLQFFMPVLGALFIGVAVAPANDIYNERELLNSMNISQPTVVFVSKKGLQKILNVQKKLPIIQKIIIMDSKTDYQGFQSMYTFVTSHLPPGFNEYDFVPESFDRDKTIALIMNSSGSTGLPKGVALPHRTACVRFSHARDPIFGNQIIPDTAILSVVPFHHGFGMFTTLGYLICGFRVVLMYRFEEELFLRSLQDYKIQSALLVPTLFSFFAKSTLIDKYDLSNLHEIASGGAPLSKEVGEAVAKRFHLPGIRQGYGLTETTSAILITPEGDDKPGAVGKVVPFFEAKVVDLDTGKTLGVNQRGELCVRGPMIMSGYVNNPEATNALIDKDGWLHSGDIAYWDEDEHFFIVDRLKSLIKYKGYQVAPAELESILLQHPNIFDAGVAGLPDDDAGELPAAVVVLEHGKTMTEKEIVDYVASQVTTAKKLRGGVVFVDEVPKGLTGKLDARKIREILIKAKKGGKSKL
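Biochemical qHTS of compounds, final roughly 60 µM downward over six points, against 10 nM purified firefly luciferase using Km concentrations of substrates (10 uM D-luciferin, 10 uM ATP) in Tris acetate pH 7.5 buffer; luminescence output.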
p53 reactivation: re-activators of mutant p53; 0.063% of 320,000 active; AID 504706; H1299 p53-A138V BP100-luciferase reporter, luminescence, 24 h; Potency, µM (titrated, usually from 92.2 µM), for the others: at the highest dose activity change, positive = activation, actives largely listed as activators; also: % of control where 0% means no effect; nearly all actives have a fitted effect of over 45% in size
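p53-null H1299 cells stably carrying temperature-sensitive p53-A138V and a BP100-luciferase reporter were pinned with compounds (4-point, 1:5 series) and held 24 hrs at 37 deg C. Luminescence was read 10 min after detection reagent.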
SMN2 splice up: increases expression of the SMN2 splice variant. HEK293 SMN2-luciferase splicing reporter, luminescence, 30-36 h. Potency, µM (top dose mostly 46.1 µM), for inactives: at the top dose activity change, positive = activation, hits mostly activators. 2.8% of 210,000 active. AID 1458; also: % of control where 0% means no effect; nearly all actives have a fitted effect of over 55% in size
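HEK293 cells carry an SMN2 […]–luciferase reporter in which exon 7 inclusion puts luciferase in frame. Cells were plated 10-12 h before compound addition, then incubated 30-36 h at 37C. ONE-Glo luminescence was read; sodium butyrate at 4.5 mM final served as control.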
The depositor's hits bear a star; ? = inconclusive; . = no result given; ! = not active in a repeat. An excerpt weighted towards active compounds, which were near 7.3% of everything screened. Calls follow the shape of the dose curve; as a rule, active = well fitted curve in the direction sought with a large enough effect; inconclusive = small, poorly fitted or top-dose-only effect, or another doubt; inactive = no such curve, though single readings can be large; an effect the other way counts as inactive or inconclusive. Potency is read from the fitted curve at half-maximal effect.

SMILES	NPC1 promoter act	ELG1 genotoxic	Rab9 promoter act	FLuc modulator	p53 reactivation	SMN2 splice up
O=C(COC(=O)c1ccccc1NC(=O)C1CC1)c1ccc2c(c1)OCCO2	22%	-1%	?	1.7µM*	?	1%
Cc1ccc2[nH]c3c(c2c1)CCc1cn[nH]c1-3	?	0%	?	11µM*	25%	7%
Cc1cccc(NC(=O)CSc2nc(-c3cccs3)cc(C(F)(F)F)c2C#N)c1C	.	.	.	1%	.	-13%
COc1ccccc1OCC(=O)N/N=C1\CCCCc2ccccc21	1%	-7%	-2%	-17%	-1%	.
Nc1ccccc1NC(=O)c1ccccc1N	11%	1%	17%	-23%	27%	-3%
COc1ccc(NC(=O)c2ccccc2)c([N+](=O)[O-])c1	?	?	2.8µM*	?	9%	?
CSc1cccc(NS(=O)(=O)c2cccs2)c1	1%	-4%	1%	2%	8%	13%
COc1ccc(C(=O)N2c3ccccc3C(C)(c3ccc(Cl)cc3)CC2(C)C)cc1 (stereo unspecified)	.	.	.	2%	.	-50%
Cc1csc2nc(CSc3nc4ccccc4o3)cn12	4µM*	?	?	21µM*	?	13%
CCOC(=O)C1(CC2CCCCO2)CCN(Cc2ccc(OC)cc2F)CC1 (stereo unspecified)	5%	-9%	-5%	2%	0%	.
O=[N+]([O-])c1ccccc1/C=N/OCc1ccccc1	4µM*	?	?	11µM*	?	.
Cc1cccc(NC(=O)CSc2nnc(NC(=O)c3ccco3)s2)c1	0%	-5%	18%	13µM*	-5%	22%
O=C(Nc1cccc([N+](=O)[O-])c1)C12CC3CC(C1)CC(n1cnc([N+](=O)[O-])n1)(C3)C2	1%	-5%	-2%	-1%	0%	-17%
O=C(c1cc(-c2ccc(Cl)cc2)on1)N1CCN(c2ccc(F)cc2)CC1	0%	-1%	-1%	-2%	0%	.
COC(=O)c1ccccc1NC(=O)c1oc2ccc3c(c2c1C)C(=O)CC(C)(C)O3	.	.	.	5.4µM*	.	.
N#C/C(=C\c1c(Cl)cccc1Cl)c1nc2ccccc2[nH]1	4%	-4%	-2%	?	4%	.
CCC(C)(C)C1CCc2[nH]nc(C(=O)N/N=C(\C)c3ccco3)c2C1 (stereo unspecified)	3.2µM*	?	1.1µM*	2.4µM*	2%	.
COc1cc(SC)ccc1C(=O)NCCOc1ccc(F)cc1	?	21µM*	?	5.4µM*	?	14µM*
O=C(CSc1nccc(=O)[nH]1)Nc1ccc(N2CCOCC2)cc1	-3%	-1%	0%	?	-1%	.
Oc1ccccc1C1CC(c2cccs2)=NC(c2ccc(Cl)cc2)N1 (stereo unspecified)	19%	-8%	?	?	3%	.
O=C1c2ccccc2C(=O)N1CC(O)COc1ccccc1Cl (stereo unspecified)	18%	5%	?	11µM*	.	.
Cc1cc(C(=O)NC2CCCCC2)on1	-1%	3%	-1%	-4%	-2%	.
CCC1(CC)Nc2ccccc2C(=O)N1c1ccc(NC(C)=O)cc1	19%	?	?	-12%	?	4%
Clc1ccc(CSc2nc3ccncc3[nH]2)cc1	0.63µM*	2.9µM*	0.71µM*	4.8µM*	.	11µM*
Cc1csc(N/N=C/c2ccc(O)c([N+](=O)[O-])c2)n1	2%	?	4%	21µM*	9%	18%
SMILES	NPC1 promoter act	ELG1 genotoxic	Rab9 promoter act	FLuc modulator	p53 reactivation	SMN2 splice up
COc1cc(-c2noc(C)c2C#CC2(N)CCCCC2)cc(OC)c1OC	1%	5%	4%	1%	2%	.
COc1cc(OC)cc(-c2nnc(SCC(=O)N3CCC(C)CC3)o2)c1	.	.	.	2%	.	-18%
CN(C)c1ccc(CNC(=O)c2ccc(NC(=O)c3nsc4ccccc34)cc2)cc1	.	.	.	2.7µM*	.	.
Cc1ccc2[nH]c(-c3cccc(F)c3)cc(=O)c2c1	-5%	15µM*	-11%	13µM*	?	-2%
O=C1C(=Cc2cccs2)C(=O)c2ccccc21	-1%	10%	10%	4.8µM*	9%	5%
CC1=CC(=O)C2C(C)(C)CCC[C@@]2(C)[C@@]1(O)CCc1ccoc1 (stereo partly specified)	.	.	.	.	.	6%
CC(Cc1ccc(O)c(O)c1)(NN)C(=O)O (stereo unspecified)	.	.	.	.	.	-1%
Cc1cc2nn(-c3ccccc3)nc2cc1NC(=O)Cc1ccc(Cl)cc1	.	.	.	-6%	.	?
Cc1cccc(/C=C/C(=O)c2ccc(N3CCOCC3)cc2)c1	-3%	9%	0%	21µM*	14%	-29%
CCCc1cc(C(=O)NC2CCCC2)no1	?	10µM*	?	?	?	13µM*
CCOc1ccc(C(=O)NCC(=O)N2CCN(c3ccccc3O)CC2)cc1	-1%	-1%	0%	-2%	0%	.
O=C(Nc1cccc2nsnc12)c1cccs1	?	?	3.2µM*!	13µM*!	?	71%
Cc1ccc(C)c(Nc2nn3c(=O)c4cc5c(cc4nc3s2)OCO5)c1	.	.	.	?	.	16%
O=C(N/N=C\c1ccccc1F)c1ccc(-c2ccccc2)cc1	?	2%	?	-12%	-2%	.
O=C(O)c1ccc(N=Nc2c(O)[nH]c3ccccc23)cc1	0.1µM*	?	?	0.43µM*	-7%	.
Cc1ccc(N=CNc2ccc(C)cc2C)c(C)c1	-4%	3%	13%	15µM*	2%	.
C/C(=N\NS(=O)(=O)c1ccc([N+](=O)[O-])cc1)c1ccc(NC(=O)c2ccco2)cc1	11%	?	5%	?	16%	18µM*
CCOc1ccccc1CNc1nc2nc(C)c(CC(=O)OC)c(=O)n2[nH]1	.	.	.	-18%	.	4%
Cc1ccc(NC(=O)Cn2c(SCc3ccc(F)cc3)nc3cccnc32)cc1F	.	.	.	-18%	.	.
Cc1ccc(C(=O)Nc2cccc(-c3ccc(N4CCOCC4)nn3)c2)cc1[N+](=O)[O-]	?	?	3.2µM*	?	-2%	.
Cc1cc(NC(=O)Nc2ccc(F)cc2)no1	15%	3%	7%	?	6%	-20%
Cc1ccc(-c2nc3ncccc3o2)cc1NC(=O)C(C)(C)C	1%	0%	0%	2%	.	.
COC(=O)c1ccccc1NC(=O)N1CCc2ccc(NC(=O)c3ccccn3)cc2C1	-1%	-4%	3%	1%	1%	.
Cc1ccc(C(=O)O/N=C(\N)c2ccc(C(F)(F)F)cn2)cc1	2%	15%	-5%	2.1µM*	?	.
